# Most compounds without a hit are left out; they make up all but 3.5% or so of the library.
# Pf apPOL inh – Pf-apPOL DNA polymerase inhibition; Recombinant Pf-apPOL, molecular beacon fluorescence, 1.5 h; inhibition, % at 10 µM; 0.25% of 210,000 active; AID 1794808
# mHTT CaM bind – mHTT-calmodulin interaction abrogation; P42858; AlphaScreen His-mHTT/GST-CaM binding, luminescence; inhibition, % at 15 µM; 3.6% of 190,000 active;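 also: 0% = both proteins with DMSO and 100% = one protein alone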
# An asterisk follows results filed as active; i = inactive; . = no result given; ! = a repeat was not active. Rule as the data show it: active = inhibition above about 50%; inactive = the rest.
SMILES,Pf apPOL inh,mHTT CaM bind
Cc1ccc(NC(=O)c2nnn(-c3ccc(OC(F)(F)F)cc3)c2N)cc1,-4,0
COc1ccc(Cl)cc1NC(=O)C1OC2OC(C)(C)OC2C2OC(C)(C)OC12 (configuration not stated),-8,2
COc1ccc(/C=C2\CCC(C3CCCC3)C2=O)cc1 (configuration not stated),-2,-19
O=C(NCc1ccccn1)c1cc2sccc2n1CC1CC1,-12,13
COc1ccc(N2CCN(CC(O)COC3CCC(C(C)(C)C)CC3)CC2)cc1 (configuration not stated),-3,34
CCOC(=O)CCCN1C(=O)C(=Cc2ccc3c(c2)OCO3)SC1=S,-6,14
O=C1c2ccccc2-c2onc3c(N4CCOCC4)cc(Nc4cccc(F)c4)c1c23,-1,-6
O=c1[nH]c2cc(S(=O)(=O)NCCCn3ccnc3)ccc2s1,.,2
O=C(c1ccn2c(-c3ccc(F)cc3)nnc2c1)N1CCN(C2CCCCC2)CC1,0,6
O=C(c1cccs1)N1CCN(c2ccc3nnc(-c4ccco4)n3n2)CC1,1,56*
CSc1nnc2c(n1)OC(c1ccccc1O)Nc1ccccc1-2 (configuration not stated),2,-4
N#CCn1cnc2c(-c3ccc(Br)cc3)csc2c1=O,-15,10
CCOC(=O)C(Oc1ccc2c(=O)c(-c3ccccc3OC)coc2c1)c1ccccc1 (configuration not stated),-5,58*!
O=C(CCn1cnc2c(cnn2-c2ccccc2)c1=O)Nc1ccc2c(c1)OCCO2,-5,-7
O=C(NCCc1ccc(F)cc1)c1ccccc1[N+](=O)[O-],-2,-5
CC(=O)Oc1ccc2c(c1)OC(=CC=Cc1ccccc1)C2=O,-8,9
Cc1cc(C)cc(N2CCC(NC(=O)Cc3cccc(F)c3)C2=O)c1 (configuration not stated),-2,0
CC1CCN(Cc2cc(Br)c(O)c3ncccc23)CC1,-7,100*
COc1ccc(CC(=O)Nc2nnc(C3CC(=O)N(c4ccccc4)C3)o2)cc1 (configuration not stated),-2,92*
O=C1OC(c2cccc(F)c2)=N/C1=C\c1cccs1,8,24
C=CCOc1c(Br)cc(/C=C2\C(=O)ON=C2C)cc1OC,-2,21
COc1cccc2c1NC(c1cccc(Br)c1)C1CC=CC21 (configuration not stated),-11,53*
N/C(=N\OC(=O)Oc1ccccc1)c1ccncc1,-9,i
O=C1CSC(=O)N1CC(O)COc1ccc(OCC(O)CN2C(=O)CSC2=O)cc1 (configuration not stated),70*,1
Cc1cccc(NS(=O)(=O)c2ccc(C)c([N+](=O)[O-])c2)n1,3,-6
SMILES,Pf apPOL inh,mHTT CaM bind
C[C@@]12CCC=C[C@H]1[C@H](c1ccc(Br)cc1F)N(Cc1ccccc1)C2=O,-4,90*
CC1CCC(Br)(C(C)C)C(=O)/C1=C/c1ccc([N+](=O)[O-])cc1 (configuration not stated),0,8
COc1ccc2c(c1)-c1cc(Cl)ccc1S(=O)(=O)N2C(C)=O,-2,87*
COc1ccc(CN2CCc3nc(Nc4ccccc4)ncc3C2)cc1,1,44
O=C(COc1ccc(F)cc1)N1CCC(CCOc2ccccc2)CC1,-3,70*
COc1ccc(C2/C=C\CN(Cc3ccco3)CC(=O)N2Cc2ccc(F)cc2)cc1 (configuration not stated),-4,61*
Cc1ccc(C2=NN(C(=O)CN3CCOCC3)C(c3ccc(Cl)cc3)C2)cc1C (configuration not stated),1,15
Cc1ccc(N2CC(C(=O)N3CCC(c4nnc(-c5ccc(F)cc5)o4)CC3)CC2=O)cc1 (configuration not stated),-10,5
O=C(COc1ccc2c(c1)OC(=Cc1ccco1)C2=O)OCc1ccccc1,-7,3
Cc1ccc(NC(=O)/C=N/OC(=O)NC2CCCCC2)cc1,-2,i
Cc1ccc(-n2c(SCC(=O)Nc3ccc(Cl)cc3)nc3c(c2=O)SCC3)cc1,0,5
O=C(Cc1ccc(Cl)cc1)NCc1cccnc1,10,-2
O=c1c2c(ncn2Cc2ccc(F)cc2F)n(-c2ccc(F)cc2)c(=O)n1C1CC1,-5,-6
O=[N+]([O-])c1ccccc1CNc1ccc(F)c(Cl)c1,11,47
Cc1cccc(NC(c2ccccn2)c2ccc3ccc(C)nc3c2O)n1 (configuration not stated),-3,99*
Cc1nc(C(=O)NCCc2ccccn2)c(C)n1C1CCN(S(C)(=O)=O)CC1,-7,10
CCNC(=O)C1CC(c2ccccc2)CN(C(=O)c2ccccc2)C1 (configuration not stated),2,-4
NC(=O)C(=O)Nc1nc(-c2ccccc2)cs1,-2,0
Cc1ccc(N2CCN(c3ccc(N4C(=O)COCC4=O)cc3[N+](=O)[O-])CC2C)cc1 (configuration not stated),-14,11
CCOc1ccccc1CNC(=O)C12CC3CC(C1)CC(n1cnc(Br)n1)(C3)C2,14,2
O=C1C(Nc2ccc(Cl)cc2)=C(n2nnc3ccccc32)C(=O)c2ccccc21,-3,18
O=C(Nc1ccccc1)N1CCc2[nH]cnc2C1c1ccncc1 (configuration not stated),1,1
Cc1ccccc1NC(=O)CN(C)S(=O)(=O)c1ccc2[nH]c3c(c2c1)CCCC3,-4,14
COc1ccc(-c2nn(Cc3ccccc3F)c(=O)c3nc(C)sc23)cc1OC,-8,65*
CN1CCc2c(sc3c2C(=O)NC(c2ccc(COc4ccc(Cl)c(Cl)c4)o2)N3)C1 (configuration not stated),-10,81*
SMILES,Pf apPOL inh,mHTT CaM bind
CC(=O)NC(c1ccc(C)cc1)c1cc([N+](=O)[O-])c2cccnc2c1O (configuration not stated),-7,100*
O=C(Cn1cnc2ccccc2c1=O)NCCO,-3,-6
CSc1ccc(NC(=O)N2CCc3c(c(-c4nc(C)no4)nn3C)C2)cc1,-2,36
CN1CCN(Cc2cc([N+](=O)[O-])c(O)c3ncccc23)CC1,3,100*
COc1ccc(C2/C=C\CN(C(=O)Oc3ccc(C(F)(F)F)cc3)CC(=O)N2Cc2ccc(F)cc2)cc1 (configuration not stated),-1,79*
COc1cc(CC(=O)N2CCCC2c2nc(-c3ccc(C)cc3)no2)cc(OC)c1 (configuration not stated),-1,26
O=c1c2ccccc2c(-c2ccccc2)nn1-c1cc(N2CCCC2)ccc1[N+](=O)[O-],0,34
Cc1ccc(C2CC(C(F)(F)F)n3nc(C(=O)Nc4cccnc4)cc3N2)cc1 (configuration not stated),-2,8
CC1=NN(C(=O)c2ccc(Cl)cc2)C(O)(c2cccc([N+](=O)[O-])c2)C1 (configuration not stated),-11,40
CCNc1cc(N2CCC(CCC(=O)N3CCC(C(=O)OCC)CC3)CC2)ncn1,-6,5
O=[N+]([O-])c1cc(F)c(N2CCOCC2)cc1N1CCOCC1,-7,4
C/C(=N/NC(=O)c1nn(C)c(C)c1Br)c1ccnn1C,.,i
Cc1ccc(C)c(NC(=O)Cc2nc(-c3ccccn3)n[nH]2)c1,-12,99*
O=C(N=c1sccn1Cc1ccc(C(=O)N2CCCC2)cc1)c1ccccc1F,58*,7
O=S(=O)(c1ccc(C2Nc3c(Cl)cc(Cl)cc3C3C=CCC32)cc1)N1CCOCC1 (configuration not stated),-5,26
CC1CCN(CC(=O)N2N=C(c3ccccc3Cl)CC2c2cccn2C)CC1 (configuration not stated),-3,84*
COc1ccc(NC(=O)N2CCc3c(c(COCc4ccc(Cl)cc4)nn3C)C2)cc1,-2,58*
O=C1CSC(c2ccc3c(c2)OCO3)N1c1ccc(Oc2ccccc2)cc1 (configuration not stated),-1,100*
CC(C)(C)c1ccc(C(=O)Nc2ccc(Cl)c(C(N)=O)c2)cc1,-9,0

# Screening results deposited in PubChem by University of Kansas High Throughput Screening Laboratory.
